From PubChem BioAssay
IDE exosite inh = insulin-degrading enzyme (human) exo-site inhibition; P14735; purified IDE, FL-6b probe fluorescence polarization; hits give low values; z-score at 20 µM; 17,000 compounds, 6.3% hits; AID 1259349;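 active = z-score of -3 or lower, meaning strong loss of probe binding signal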;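 note: His-tagged human IDE residues 42-1019 made in E. coli with 30 nM FL-6b probe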
* = called active by the depositor; ! = not active in a repeat. Only a selection was taken, and hits are over-represented in it overall.

SMILES	IDE exosite inh
CN(C)C(=O)c1ccc(-c2ccc(C3[C@H]4CNC[C@@H]3N4C(=O)NC3CCCC3)cc2)cc1 (stereo not given in full)	0.072
C[C@@H]1CN([C@@H](C)CO)C(=O)c2cc(/C=C/c3ccccc3)cnc2O[C@H]1CN(C)S(=O)(=O)c1ccccc1F	-3.4*
O=C(C[C@H]1C[C@H]2c3cc(NC(=O)CC4CC4)ccc3O[C@H]2[C@H](CO)O1)NCC1CC1	1.4
COc1ccccc1NC(=O)N1CCCCN2[C@H](CO)[C@H](c3ccc(C#Cc4ccccc4)cc3)[C@H]2C1	-0.26
CCC(=O)N1[C@@H](CO)[C@H](c2ccccc2)[C@@H]1CNC(=O)CN1CCOCC1	2.9
COc1cc(CN2CC3(CN(C(=O)CN4CCOCC4)C3)c3c(n(C)c4cc(OC)ccc34)[C@H]2CO)cc(OC)c1	-0.49
O=C(Cc1ccccn1)N1CC(=O)N2[C@H](CO)[C@H](c3ccc(C#CC4CC4)cc3)[C@H]2C1	2.2
O=C(Cc1ccccn1)N1CC(=O)N2[C@H](CO)[C@@H](c3ccc(C#CC4CCCCC4)cc3)[C@H]2C1	-0.35
CN(C)CC(=O)N1CCCCN2[C@@H](CO)[C@H](c3ccc(/C=C/c4ccccc4)cc3)[C@@H]2C1	-6.5*
COc1ccc2c3c([nH]c2c1)[C@H](CO)N(S(=O)(=O)c1ccccc1)CC31CCN(C)CC1	-1.3
COc1cc(CN2CC3(CCN(C(=O)Nc4c(C)noc4C)CC3)c3c(n(C)c4cc(OC)ccc34)[C@@H]2CO)cc(OC)c1	-3.4*
Cc1ccccc1-c1ccc(C2[C@@H]3CN(Cc4cocn4)C[C@H]2N3)cc1 (stereo not given in full)	-3*!
COc1ccccc1NC(=O)N1CC(=O)N2[C@@H](CO)[C@H](c3ccc(C#CCC(C)C)cc3)[C@@H]2C1	1.9
O=C1CN(Cc2ccccc2)C[C@H]2[C@@H](c3ccc(-c4ccccc4F)cc3)[C@@H](CO)N12	1.9
O=C(C1CCCCC1)N1CC(=O)N2[C@H](CO)[C@@H](c3ccc(-c4cccnc4)cc3)[C@@H]2C1	-5.1*
O=C(c1cccnc1)N1CC(=O)N2[C@@H](CO)[C@@H](c3ccc(-c4ccccc4F)cc3)[C@@H]2C1	0.48
O=C(Nc1ccccc1)N1CCCCN2[C@@H](CO)[C@H](c3ccc(C#Cc4cccnc4)cc3)[C@@H]2C1	-5.3*
Cc1ccc(-c2ccc([C@@H]3[C@H]4CN(C(=O)c5ccc(F)cc5)CCCCN4[C@H]3CO)cc2)cc1	0.33
O=C(c1ccccc1F)N1CC(=O)N2[C@H](C1)[C@@H](c1ccc(-c3cccnc3)cc1)[C@@H]2CO	-3.1*
O=C(c1ccccc1)N1CC(=O)N2[C@H](C1)[C@H](c1ccc(/C=C/c3ccccc3)cc1)[C@@H]2CO	-2.2
C[C@@H]1CCCCO[C@H](CN(C)S(=O)(=O)c2cn(C)cn2)[C@@H](C)CN([C@@H](C)CO)C(=O)c2cc(NC(=O)Nc3cccc4ccccc34)ccc2O1	-0.62
CO[C@@H]1CC[C@@H]2CCOc3c(C#N)cccc3C(=O)N(C)C[C@H](c3ccccc3)CC(=O)N(C)C[C@H]1O2	-1.3
CO[C@H]1CN(C)C(=O)c2cc(NC(=O)NC3CCCCC3)ccc2OC[C@@H](C)N(CC2CCOCC2)C[C@@H]1C	0.82
O=C(Nc1ccccc1F)N1CC(=O)N2[C@H](CO)[C@H](c3ccc(C#Cc4ccccc4)cc3)[C@H]2C1	-1.9
COc1ccc(-c2ccc([C@@H]3[C@@H](CO)N4C(=O)CN(C(=O)c5cccnc5)C[C@H]34)cc2)cc1	0.58
SMILES	IDE exosite inh
COCC(=O)N1[C@H](C#N)[C@H](c2ccccc2-c2cccc(C)c2)[C@@H]1CO	-0.14
C/C=C/c1ccc(C2[C@@H]3CN(C(=O)NC4CCCCC4)C[C@H]2N3)cc1 (stereo not given in full)	-0.36
COc1ccc(-c2ccc([C@H]3[C@H](CO)N4C(=O)CN(C(=O)c5cccnc5)C[C@@H]34)cc2)cc1	-1.8
O=C(Cc1ccccc1)N1CC(=O)N2[C@H](CO)[C@H](c3ccc(-c4cccc(F)c4)cc3)[C@@H]2C1	0.84
C/C=C/c1ccc([C@H]2[C@@H](CN(C)C(=O)CC)N(C(=O)C3CC3)[C@H]2CO)cc1	0.97
CC(C)C#Cc1ccc([C@@H]2[C@@H](CO)N3CCCCN(C(=O)NC(C)C)C[C@@H]23)cc1	1.1
COCC#Cc1ccc([C@@H]2[C@H]3CN(C(=O)C4CC4)CC(=O)N3[C@H]2CO)cc1	2.6
COc1ccc2c3c([nH]c2c1)[C@@H](CO)N(S(C)(=O)=O)CC31CN(C(=O)Cc2cccnc2)C1	0.033
CCc1cnc(N2[C@H](CO)[C@@H](c3ccc(C#CCC4CCCC4)cc3)[C@@H]2C#N)s1	3.5
OC[C@@H]1[C@H](c2ccc(-c3ccc(F)cc3)cc2)[C@@H]2CN(Cc3cccnc3)CCCCN12	1.4
O=C(NC1CCCCC1)N1CC(=O)N2[C@@H](CO)[C@H](c3ccc(/C=C/c4ccccc4)cc3)[C@@H]2C1	-7.4*
O=C(c1cccc(F)c1)N1CCCCN2[C@H](CO)[C@H](c3ccc(-c4cccnc4)cc3)[C@@H]2C1	1.9
COc1cccc(C#Cc2ccc([C@H]3[C@H]4CN(C(=O)c5ccncc5)CC(=O)N4[C@H]3CO)cc2)c1	-1.6
O=C(c1ccccc1)N1CC(=O)N2[C@H](C1)[C@@H](c1ccc(/C=C/c3ccccc3)cc1)[C@@H]2CO	-2.6
COc1ccc(-c2ccc([C@H]3[C@H](CO)N4C(=O)CN(C(=O)C5CCC5)C[C@@H]34)cc2)cc1	1.7
CN(C)C(=O)c1ccc(-c2ccc([C@@H]3[C@H](CO)N4CCCCN(Cc5ccncc5)C[C@@H]34)cc2)cc1	1.4
OC[C@@H]1[C@@H](c2ccc(/C=C/c3ccccc3)cc2)[C@H]2CN(Cc3ccncc3)CCCCN12	-5.2*
O=C(C[C@@H]1CC[C@H]2[C@@H](COC[C@@H](O)CN2C(=O)Nc2ccc(F)cc2)O1)NC1CCC1	-0.26
O=C(C1CCCCC1)N1CC(=O)N2[C@H](CO)[C@H](c3ccc(-c4cccnc4)cc3)[C@@H]2C1	0.25
O=C(NC1CCCCC1)N1CC(=O)N2[C@H](C1)[C@@H](c1ccc(-c3cccc(F)c3)cc1)[C@@H]2CO	-7.9*
O=C(c1ccccc1)N1CC(=O)N2[C@@H](CO)[C@H](c3ccc(/C=C/c4ccccc4)cc3)[C@@H]2C1	-3.4*
COc1ccccc1NC(=O)N1CCCCN2[C@H](C1)[C@H](c1ccc(C#Cc3ccccc3)cc1)[C@@H]2CO	1.2
O=C(NC[C@H]1N[C@H](CO)[C@@H]1c1ccc(-c2cncnc2)cc1)C1CCCCC1	-0.6
CCS(=O)(=O)N1CC2(CN(C(=O)c3cccnc3)C2)c2c(n(C)c3cc(OC)ccc23)[C@H]1CO	1
CCS(=O)(=O)N1[C@H](CO)[C@H](c2ccc(C3=CCCCC3)cc2)[C@@H]1C#N	1.3
O=C(CC1CC1)N1CC(=O)N2[C@H](CO)[C@@H](c3ccc(-c4ccccc4)cc3)[C@@H]2C1	-5.8*
COc1ccccc1NC(=O)N1CC(=O)N2[C@H](CO)[C@@H](c3ccc(C#Cc4ccc(F)cc4)cc3)[C@@H]2C1	1.5
COc1cc(CN2CC3(CCN(C(=O)c4cccnc4)CC3)c3c([nH]c4cc(OC)ccc34)[C@@H]2CO)cc(OC)c1	-4.1*
O=C(c1cccc(F)c1)N1CC(=O)N2[C@H](C1)[C@H](c1ccc(-c3cccnc3)cc1)[C@@H]2CO	2.2
O=C(Nc1ccccc1)N1CC(=O)N2[C@H](C1)[C@H](c1ccc(C#Cc3cccnc3)cc1)[C@@H]2CO	0.89
